Results reported in PubChem BioAssay (EPA / NIEHS).
Where “and” joins values, the source holds several entries; their conditions need not be identical. Equal values may be shown once. Results filed as inconclusive are left out. Calls of active or inactive are those of the source. How the source made its calls: active means hit-call score of the fitted dose curve at least 0.9, where 1 is the maximum; inconclusive means response in the unintended direction; inactive means score below 0.9.

Assay: ACEA_ER_AUC_viability: ACEA Biosciences xCELLigence Real-Time Cell Analysis on Estrogen Receptor Agonism for Viability (AID 2283782);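 further: continuous compound exposure with impedance area under curve over 80 h; hit means loss of impedance signal meaning reduced cell growth or viability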
Method in brief: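 T-47D; phenol red-free RPMI1640 + 10% CS-FBS; 8 conc., 1:4 serial, max 100 uM final, ≤0.5% DMSO; n = 2; continuous exposure; impedance monitored to 80 h post-dose; AUC vs DMSO.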

Row | SMILES | AC50 | outcome
1 | ClCc1ccccc1CCl | 29.6 µM (active) | 
2 | CCOC(=O)C(SP(=S)(OC)OC)c1ccccc1 (stereo not given) |  | inactive
3 | BrCCCCBr |  | inactive
4 | Brc1ccc(Br)cc1 |  | inactive
5 | CCCCC(CC)COC(=O)Cl (stereo not given) |  | inactive
6 | C=C(C)C(=O)OCCCCOC(=O)C(=C)C | 30.7 µM (active) | 
7 | C=CC(=O)NC(C)(C)CC(C)=O |  | inactive
8 | Nc1cccnc1 |  | inactive
9 | CC(C)(C)c1cc([N+](=O)[O-])cc(C(C)(C)C)c1O | 24.3 µM (active) | 
10 | CC(C)(C#N)N=NC(C)(C)C#N |  | inactive
11 | CCC(C)(C#N)N=NC(C)(C#N)CC (stereo not given) |  | inactive
12 | O=C(CCl)NCO |  | inactive
13 | CN(C1CCCCC1)C1CCCCC1 | 68.6 µM (active) | 
14 | CC(C)(COCC1CO1)COCC1CO1 (stereo not given) | 29.9 µM (active) | 
15 | C=CCN=C=S |  | inactive
16 | CCOP(=S)(OCC)OP(=S)(OCC)OCC |  | inactive
17 | CC(C)[C@H](C(=O)OC(C#N)c1cccc(Oc2ccccc2)c1)c1ccc(OC(F)F)cc1 (stereo not given in full) | 38 µM (active) | 
18 | O=[N+]([O-])c1cccc2ccccc12 |  | inactive
19 | O=[N+]([O-])c1cc([As](=O)(O)O)ccc1O |  | inactive
20 | O=C(O)COc1cc(Cl)c(Cl)cc1Cl |  | inactive
21 | C=C(C)C(=O)OCC(CC)CCCC (stereo not given) |  | inactive
22 | Cc1cc(Cl)ccc1N | 80.8 µM (active) and 14.3 µM (active) | 
23 | CC(C=O)Cc1ccc2c(c1)OCO2 (stereo not given) |  | inactive
24 | Cc1cccc(OP(=O)(Oc2cccc(C)c2)Oc2cccc(C)c2)c1 | 17.3 µM (active) | 
25 | c1ccc(-c2cccc(-c3ccccc3)c2)cc1 | 24.4 µM (active) | 
26 | N#Cc1ccccc1Cl |  | inactive
27 | CCCCC(CC)C(=O)Cl (stereo not given) |  | inactive
28 | CCCCOC(=O)COC(=O)c1ccccc1C(=O)OCCCC |  | inactive
29 | O=S(=O)(c1ccc(Cl)cc1)c1cc(Cl)c(Cl)cc1Cl | 69.2 µM (active) | 
30 | O=c1oc2ccccc2c(O)c1C(CC(O)c1ccc(-c2ccc(Br)cc2)cc1)c1ccccc1 (stereo not given) | 22.7 µM (active) | 
